Rows were chosen to be rich in hits. Some 18% of all compounds tested hit in one or more screens of this group.
IL1B secr inh: inflammasome signaling inhibition, IL-1 beta readout. THP-1 LPS/ATP IL-1B secretion, AlphaLISA, 16 h; active compounds read low. activity change, % at 57.5 µM. 4.7% of 360,000 active. AID 743279; in the data active = activity change below about -50%; inconclusive = mostly about -30% to -49%
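THP-1 cells pretreated 1 hr with compounds (up to 57.5 uM final), then stimulated with LPS (250 ng/mL final) plus ATP (1.25 mM final); secreted IL-1B measured by AlphaLISA after 16 hr, decreased signal indicating inhibition.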
Gal4-VP16 FLuc: Gal4-VP16 reporter inhibition counter-screen | Drosophila S2 Gal4-VP16 UAS-luciferase, luminescence, 20 h | Potency, µM (top dose mostly 53.6 µM), without a hit: at the top dose activity, negative = inhibition, hits mostly inhibitors | 3.5% of 310,000 active | AID 2546;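 also: Gal4-VP16 expression switched on by copper sulfate through the metallothionein promoter; potency is read from the fitted curve at half-maximal effect; nearly all actives have a fitted effect of over 50% in size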
RORgamma inh: inhibitors of mouse ROR gamma transcriptional activity; P51450; Drosophila S2 Gal4-RORgamma UAS-luciferase reporter, 20 h; Potency, µM (highest dose often 53.6 µM), without a hit: top-dose activity change, negative = inhibition, most hits filed as inhibitors; 5.4% of 310,000 active; also: potency is read from the fitted curve at half-maximal effect; nearly all actives have a fitted effect of over 60% in size
Target sequence (P51450 whole entry, looked up, the tested form may be a part): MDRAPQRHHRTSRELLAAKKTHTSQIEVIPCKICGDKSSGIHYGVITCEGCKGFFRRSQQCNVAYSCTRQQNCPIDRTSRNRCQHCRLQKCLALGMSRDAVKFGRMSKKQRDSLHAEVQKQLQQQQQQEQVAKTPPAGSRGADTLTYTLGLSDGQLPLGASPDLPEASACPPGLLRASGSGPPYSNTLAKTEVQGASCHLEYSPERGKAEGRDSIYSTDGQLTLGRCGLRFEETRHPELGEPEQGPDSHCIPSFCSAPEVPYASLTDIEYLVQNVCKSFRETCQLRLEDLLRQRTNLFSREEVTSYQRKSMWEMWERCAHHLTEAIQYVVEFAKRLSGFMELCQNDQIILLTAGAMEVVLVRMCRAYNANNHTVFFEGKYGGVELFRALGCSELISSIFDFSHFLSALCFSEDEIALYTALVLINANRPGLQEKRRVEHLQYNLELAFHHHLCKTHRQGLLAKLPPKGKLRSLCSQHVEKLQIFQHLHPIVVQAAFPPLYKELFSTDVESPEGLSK
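Luminescence from a UAS-regulated Photinus luciferase reporter in stably transfected Drosophila Schneider cells is measured; decreased signal marks ROR gamma inhibition. Fusion expression is induced by 700 uM copper sulfate for 20 hr.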
DT40 TDP1 no CPT: qHTS for Inhibitors of human tyrosyl-DNA phosphodiesterase 1 (TDP1): qHTS in cells in absence of CPT. DT40 Tdp1-/- hTDP1 cells, no CPT, ATP luminescence, 48 h. Potency, µM (top dose mostly 46.2 µM), inactives show at the top dose activity change, negative = growth inhibition, usual class: inhibitors. 15% of 420,000 active; also: potency is read from the fitted curve at half-maximal effect; nearly all actives have a fitted effect of over 55% in size
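No-CPT arm: Tdp1-/-;hTDP1 DT40 cells (400/well) plus compounds, incubated ≥48 hr at 37 °C. Readout CellTiter-Glo luminescence.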
TDP1 cell CPT: growth inhibition of DT40 Tdp1-/-;hTDP1 cells with camptothecin (screen for TDP1 inhibitors); Potency, µM (top dose mostly 46.2 µM), inactives show top-dose activity change, negative = growth inhibition, actives largely listed as inhibitors; AID 686979; 12% of 420,000 active; chicken DT40 Tdp1-/-;hTDP1 cells + 20 nM CPT, ATP luminescence, 48 h; also: potency is read from the fitted curve at half-maximal effect; nearly all actives have a fitted effect of over 55% in size
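Chicken DT40 Tdp1-/- cells complemented with human TDP1, 400 cells/well, exposed to compounds plus 20 nM camptothecin for at least 48 h at 37 C; viability read as ATP content by CellTiter-Glo luminescence.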
LDHA inh: blocks human lactate dehydrogenase A | purified LDHA, NADH/diaphorase-resazurin fluorescence; active compounds read low | 0.15% of 480,000 active | activity change, % (values are at about 110 or 230 µM) | P00338; in the data active = activity change below about -30%; inconclusive = mostly about -25% to -30%;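 also: plate controls were DMSO wells for no effect and wells without enzyme for full effect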
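Human LDH5 (2 nM) was incubated with 0.06 mM NADH and 0.2 mM pyruvate for 5 min at room temperature in Tris pH 7.4. Remaining NADH was coupled through diaphorase/resazurin, and resorufin fluorescence was read at 0 and 20 min.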
Active calls of the source: *; ? = inconclusive; . = no result given; ! = repeats disagree; [ ] = another dose, or the depositor's remark. Unless noted, calls follow the shape of the dose curve; as a rule, active = well fitted curve in the direction sought with a large enough effect; inconclusive = small, poorly fitted or top-dose-only effect, or another doubt; inactive = no such curve, though single readings can be large; an effect the other way counts as inactive or inconclusive. Unless noted, % is scaled to controls: 0 for no effect and ±100 for the full control effect.

SMILES	IL1B secr inh	Gal4-VP16 FLuc	RORgamma inh	DT40 TDP1 no CPT	TDP1 cell CPT	LDHA inh
COc1ccc(Cl)cc1N1CCN(CCNC(=O)Nc2ccccc2C)CC1	-76.8*	-0.6%	13.9%	-95.2%	-101.7%	4.2
COc1ccc(-c2cn3nc(N4CCC(C(=O)Nc5cccc(Cl)c5)CC4)sc3n2)cc1	.	.	.	?	-28.0%	5.3
CCOC(=O)c1c(NC(=S)Nc2ccccc2)sc(C)c1C	0.0	?	3.55µM*	?	?	2.2
COc1ccc(N(C)C(=O)c2cc3c(s2)-c2ccccc2OC3)c(OC)c1	-73.0*	1.1%	2.0%	9.2µM*	14.6µM*	-0.5
OCc1nc2ccccc2n1CC(O)COc1cc(Cl)ccc1Cl (stereo unspecified)	.	.	.	.	.	4.5
CC(C)Oc1cccc(C(=O)C2CCCN(Cc3cccn3-c3ccccn3)C2)c1 (stereo unspecified)	-91.6*	0.7%	-19.2%	?	?	0.0
COc1cc(NC(=O)c2cc([N+](=O)[O-])ccc2NC(=O)CNC2CCCCC2C)cc(OC)c1 (stereo unspecified)	-19.1	7.7%	24.4%	?	?	-2.8
CNC(=S)Nc1ccc(C(N)=O)cc1	39.9	-7.3%	-1.0%	-23.9%	5.2%	-7.0
COc1ccc(Oc2c(C)oc3cc(OCC(=O)NC4CCS(=O)(=O)C4)ccc3c2=O)cc1 (stereo unspecified)	.	.	.	.	.	2.9
COc1cccc(C(=O)OCc2nc(N)c3ccccc3n2)c1OC	.	.	.	.	.	-6.9
O=C(C1CCN(S(=O)(=O)c2cccc3nsnc23)CC1)N1CCCc2ccccc21	-52.2*	-25.4%	-11.0%	?	-26.7%	-4.4
OC(c1ccc(Cl)cc1)c1ncc(-c2ccc(Oc3ccccc3)cc2)[nH]1 (stereo unspecified)	?	.	.	20.6µM*	20.6µM*	-13.3
COc1ccc2c(c1)c(C(C(=O)O)N1CCN(C(C)=O)CC1)cn2CCC(=O)O (stereo unspecified)	.	.	.	.	.	0.3
Brc1ccc(-c2ccn[nH]2)cc1	.	.	.	.	.	9.0
CCc1cccc(C)c1NC(=O)Cn1ccn(-c2ccc(OC)c(OC)c2)c(=O)c1=O	.	.	.	.	.	-1.1
COc1cccc(C2=NN(C(=O)c3ccc(C)o3)C(O)(C(F)(F)F)C2)c1 (stereo unspecified)	?	?	-79.4%	10.3µM*	?	-5.1
CCN(CC)S(=O)(=O)c1cccc(-c2nnc(SCC#N)n2Cc2ccccc2)c1	13.9	-11.5%	43.5%	?	?	3.0
CCOc1ccc(NC(=O)c2c(NC(=O)CN3CCCC(C)C3)sc3c2CCC3)cc1 (stereo unspecified)	.	.	.	.	.	-4.8
CCOc1ccc(OCCC(=O)OCC(=O)N2CCN(S(=O)(=O)c3ccc(C)cc3)CC2)cc1	-72.9*	.	.	14.6µM*	14.6µM*	1.7
COC(=O)Cc1c(C)c2ccc(O)cc2oc1=O	.	.	.	.	.	-30.5*
COc1ccc(CNC(=O)Cn2ccc3cccc(OC)c32)cc1	.	.	.	.	.	-3.3
CCOc1ccc(C2C(=O)N(C3CCCCC3)CC(=O)N2Cc2ccc(F)cc2)cc1OC (stereo unspecified)	.	.	.	-22.8%	?	-2.9
CN1C(=O)N(Cc2coc(-c3cccs3)n2)C(=O)C12CCCCC2	.	.	.	.	.	0.6
CCOC(=O)/C(N=Nc1sc(C(=O)OCC)c(C)c1C(=O)OCC)=C(\C)O	.	-12.0%	-8.1%	.	.	.
C=C(Br)CN1CCOCC1	.	.	.	.	.	2.7
SMILES	IL1B secr inh	Gal4-VP16 FLuc	RORgamma inh	DT40 TDP1 no CPT	TDP1 cell CPT	LDHA inh
CCc1nnc(NC(=O)c2nc(SC)ncc2Cl)s1	.	.	.	-9.8%	0.7%	1.0
CC(=O)N1c2c(cc(Br)cc2S(=O)(=O)Nc2ccccc2C)CC1C (stereo unspecified)	.	.	.	?	?	-15.6
CCCC(C)NC(=O)c1ccccc1C (stereo unspecified)	.	.	.	.	.	-0.1
CN(CC(=O)Nc1ccc(Cl)c(C(F)(F)F)c1)C(=O)C1(c2ccccc2)CC1	-56.7*	.	.	16.4µM*	?	3.2
O=C(CCn1nc(-c2ccc(Cl)cc2)ccc1=O)N1CCN(c2ccc(F)cc2)CC1	?	-10.3%	-1.2%	20.6µM*	?	-6.6
C=C1CC[C@H](O)C/C1=C/C=C1\CCC[C@]2(C)[C@@H]([C@H](C)CCCC(C)(C)O)CC[C@@H]12	.	11.2µM*!	?	.	.	.
CCCCCCN1CCN(C2CN(C3CCCCC3)S(=O)(=O)C2)CC1 (stereo unspecified)	-12.7	.	.	?	16.4µM*	-9.1
Nc1nc2ccccc2n1C(=O)c1cccs1	-8.1	2.82µM*	0.891µM*	?	?	-1.6
COc1ccc(-c2c(C)nn3c(N4CCCCCC4)cc(C)nc23)cc1OC	-82.4*	-15.8%	?	25.9µM*	23.1µM*	0.7
N#Cc1ncn(Cc2noc(-c3ccc(F)cc3)n2)n1	.	.	.	.	.	-6.4
COc1ccc(C(O)c2nc(-c3cccc(C(F)(F)F)c3)cs2)cc1 (stereo unspecified)	20.0	.	.	?	20.6µM*	-0.2
COc1ccc(-c2noc(-c3ccc(NCc4ccco4)c([N+](=O)[O-])c3)n2)cc1OC	.	.	.	9.2µM*	13µM*	2.0
CCOC(=O)c1c(-c2ccccc2)csc1NC(=O)c1nn(CC)cc1Br	-66.7*	-15.4%	0.6%	?	?	2.0
COc1ccc(OC)c(NS(=O)(=O)c2ccc3[nH]c4c(c3c2)CCCCC4)c1	.	.	.	.	.	1.2
COc1ccc(CN2C(=O)c3ccccc3C(/C=N\OCc3ccc(C)cc3)C2=O)cc1 (stereo unspecified)	26.0	6.0%	12.4%	20.6µM*	20.6µM*	3.9
COC(=O)[C@@]12CCCCN1[C@H](c1ccc(-c3ccc(OC)cc3)cc1)[C@H]1C(=O)N(C)C(=O)[C@H]12	-1.4	.	.	9.2µM*	11.6µM*	-6.0
Nc1nccnc1C(=O)NCCCNc1ccc(C(F)(F)F)cn1	.	.	.	.	.	1.3
